From PubChem BioAssay AID602182 (The Scripps Research Institute Molecular Screening Center, 2012)
Some of the results follow. Active and inactive are the calls of the source. How the calls were made is not given here.

Experiment: quenching of GFP signal – biochemical, fluorescence, artefact control for Rin1-Abl interaction inhibitor project, dose response (AID 602182);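 further: ABL1-eGFP fusion protein alone without its RIN1 binding partner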
Conditions: GFP fluorescence interference/quenching counterscreen

Question: With `CN(Cc1c(F)cccc1Cl)C(=O)CNC(=O)c1ccc2c(c1)OCO2` as the compound, how does the IC50 read?
Answer: The IC50 was > 67.6 µM (inactive).

Question: With `CC(OC(=O)c1ccccc1NCCO)C(=O)Nc1ccnn1C(C)C` (stereo not drawn) as the compound, how does the IC50 read?
Answer: The IC50 was > 67.5 µM (inactive).

Question: For `C=CCn1c2ccccc2c2nnc(SCc3[nH]c(=O)[nH]c3C(=O)CCCCC(=O)OCC)nc21`, which IC50 is on record?
Answer: The IC50 was > 67.5 µM (inactive).

Question: For `CCOC(=O)N1CCN(C(=O)C2CCN(c3ncnc4c3sc3cccc(F)c34)CC2)CC1`, which IC50 is on record?
Answer: The IC50 was > 67.6 µM (inactive).

Question: With `C[C@@H]1CN([C@H](C)CO)S(=O)(=O)c2ccc(C#C[C@@H](C)O)cc2O[C@@H]1CN(C)Cc1ccc(-c2ccccc2)cc1` as the compound, how does the IC50 read?
Answer: Its IC50 is > 67.5 µM (inactive).

Question: For `Cc1ccccc1CN1C[C@@H]2C[C@@H](c3ccc4nsnc4c3)N3CCC[C@@]23C1=O`, which IC50 is on record?
Answer: Its IC50 is > 67.5 µM (inactive).

Question: For `CN(C(=O)c1ccc(NC(=O)Cc2cccc(NC(=O)C3CCN(C(=O)c4ccccc4)CC3)c2)cc1)C1CC1`, which IC50 is on record?
Answer: Its IC50 is > 67.6 µM (inactive).

Question: For `Nc1cc(=O)c2[nH]cnc2[nH]1`, which IC50 is on record?
Answer: The IC50 was > 67.7 µM (inactive).
